This is an account of results in PubChem BioAssay (Tox21).

Values joined by “and” are separate entries in the source; they are usually repeats but may differ in a detail not shown here. Identical values can stand only once. Records with an inconclusive call do not appear. Some compounds were tested as several samples or in several runs, with calls that do not always agree. Active and inactive are the calls of the source. Unless noted, calls come from the whole dose curve; as a rule, active = well fitted curve in the direction sought with a large enough effect in the repeat runs; inconclusive = weak or mixed curves; inactive = no such curve, though single readings can be large; an effect the other way counts as inactive or inconclusive.

Experiment [1] can be described thus: Human pregnane X receptor (PXR) small molecule agonists, qHTS cell viability counter screen (AID 1346977). Note: nearly all actives have a fitted effect of over 50% in size. The method, boiled down: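 Measures live-cell protease fluorescence (CellTiter-Fluor) in PXR-Luc HepG2 cells treated 24hr with compounds at 37C. Cells had 5hr to attach before pin transfer of DMSO solutions.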
(Quantitative high-throughput screening tests each substance at several concentrations.)

Experiment [2] can be described thus: Caspase-3/7 induction in HepG2 cells by small molecules, qHTS assay (AID 1346978). Note: nearly all actives have a fitted effect of over 15% in size. Note: potency is the fitted concentration of half-maximal effect. The method, boiled down: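 Wild-type HepG2 cells, 2,000/well, settled 5 hr at 37 C and 5% CO2, then compound-treated for 17 hr; caspase-3/7 activity read by luminescent Caspase-Glo 3/7 after 30 min at room temperature.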
The nature of experiment [3]: Caspase-3/7 induction in CHO-K1 cells by small molecules, qHTS cell viability counter screen (AID 1346979). Note: nearly all actives have a fitted effect of over 35% in size. The gist of the method:
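In the same wells as the caspase read, viability of compound-treated wild-type CHO-K1 cells was assessed using CellTiter-Fluor, added after 16hr at 37C and measured by fluorescence following 1hr further incubation.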

A short description of experiment [4]: Caspase-3/7 induction in CHO-K1 cells by small molecules, qHTS assay (AID 1346980). Note: nearly all actives have a fitted effect of over 15% in size. The gist of the method: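 Wild-type CHO-K1 cells exposed to compounds for 17hr at 37 C, 5% CO2. Caspase-3/7 activity then measured by Caspase-Glo 3/7 luminescence after 30min at room temperature.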
Experiment [5] in a line: Caspase-3/7 induction in HepG2 cells by small molecules, qHTS cell viability counter screen (AID 1346981). Note: series mostly up to about 92 µM; nearly all actives have a fitted effect of over 30% in size. The gist of the method: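 Cell viability is measured as a cytotoxicity counter screen alongside the Caspase-Glo 3/7 readout in identical wells. Wild-type HepG2 cells are treated with test compounds for 16 hr at 37 C before CellTiter-Fluor addition and a 1-hr incubation.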

The target of experiment [6] is Nuclear receptor subfamily 1 group I member 2 (Homo sapiens) (UniProt O75469). Put plainly: Human pregnane X receptor (PXR) small molecule agonists, qHTS assay (AID 1346982). Note: nearly all actives have a fitted effect of over 35% in size. Note: potency is the fitted concentration of half-maximal effect. The gist of the method:
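Cells: HepG2 stably carrying PXR-Luc. Medium held 5% charcoal-stripped FBS. Compounds in DMSO added after 5 hr plating, incubated 24 hr, then luminescence quantified with ONE-Glo.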

The target in experiment [7] is Acetylcholinesterase (Homo sapiens) (UniProt P22303). Put plainly: Acetylcholinesterase (AChE) small molecule antagonists: colormetric cell-based qHTS assay (AID 1347395; calls by dose curve; note: nearly all actives have a fitted effect of over 30% in size). The method, boiled down: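 Endogenous AChE of human neuroblastoma SH-SY5Y cells was measured with an Ellman-type DTNB/acetylthiocholine mix. Compound pretreatment lasted 30 min at 37 C; substrate reaction ran 90 min at 37 C.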

The target is the same in experiment [8]. Put plainly: Acetylcholinesterase (AChE) small molecule antagonists: enzyme-based qHTS assay (AID 1347397; calls by dose curve; note: nearly all actives have a fitted effect of over 55% in size). To be noted: Potency: AChE enzyme activity inhibition. The method, boiled down:
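Colorimetric DTNB read-out of thiocholine released from acetylthiocholine by recombinant human AChE (50 mU/mL as dispensed). Compounds were preincubated 30 min at RT before substrate/DTNB addition, with a 10 min RT reaction.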

The target is the same in experiment [9]. Put plainly: Acetylcholinesterase (AChE) small molecule antagonists: fluorescence cell-based qHTS assay (AID 1347398; calls by dose curve; note: nearly all actives have a fitted effect of over 50% in size). The settings on record: Potency: AChE activity. The gist of the method:
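SH-SY5Y, 2,000 cells/well, attached overnight; cmpd 30 min 37 C; acetylthiocholine/Thiolite Green cocktail 40 min RT; fluorescence Ex/Em 490/520 nm.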

For experiment [10] the target is unchanged. Put plainly: Acetylcholinesterase (AChE) small molecule antagonists: enzyme-based qHTS assay with human liver microsomes (AID 1347399; calls by dose curve; note: nearly all actives have a fitted effect of over 60% in size; note: potency is the fitted concentration of half-maximal effect). The settings on record: Potency: qHTS inhibition. The gist of the method: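 Recombinant human AChE (50 mU/mL in the enzyme mix) and human liver microsomes (0.25 mg/mL final) were preincubated with compound and NADPH (0.25 mg/mL final) for 30 min at 37 C. Acetylthiocholine/DTNB was then added; thiocholine was read colorimetrically after 10 min at room temperature.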

The target in experiment [11] is Cytochrome P450 2D6 (Homo sapiens) (UniProt P10635). Put plainly: Cytochrome P450 Family 2 Subfamily D Member 6 (CYP2D6) small molecule antagonists: luciferase reporter qHTS assay (AID 1671196). Note: series mostly up to about 120 µM; nearly all actives have a fitted effect of over 50% in size. The gist of the method:
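Enzyme and proluciferin substrate were first combined with test chemical for 10 min at room temperature. Adding NADPH regeneration solution started a 1 h reaction, stopped with luciferin detection reagent and read by luminescence 20 min later.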

Experiment [12] deals with Cytochrome P450 2C19 (Homo sapiens) (UniProt P33261). Description: Cytochrome P450 Family 2 Subfamily C Member 19 (CYP2C19) small molecule antagonists: luciferase reporter qHTS assay (AID 1671197). Note: nearly all actives have a fitted effect of over 65% in size. Note: potency is the fitted concentration of half-maximal effect. The gist of the method:
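CYP2C19 P450-Glo, 1536-well qHTS. Cpd + enzyme/proluciferin substrate 10 min RT; + NADPH regen, 37C 1 h; stop with luciferin detection reagent, 20 min RT, luminescence (RLU). Pos ctrl ketoconazole.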
A general note: In a reporter assay the amount or activity of a reporter protein is the signal.

Experiment [13] addresses Cytochrome P450 2C9 (Homo sapiens) (UniProt P11712). Description: Cytochrome P450 Family 2 Subfamily C Member 9 (CYP2C9) small molecule antagonists: luciferase reporter qHTS assay (AID 1671198). Note: nearly all actives have a fitted effect of over 50% in size. Note: potency is the fitted concentration of half-maximal effect. The gist of the method: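 P450-Glo proluciferin substrate with CYP2C9 enzyme; 10 min RT preincubation, then NADPH regeneration 1 h at 37C; luciferin detection reagent 20 min RT, luminescence in relative luminescence units.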

The target of experiment [14] is Cytochrome P450 1A2 (Homo sapiens) (UniProt P05177). Put plainly: Cytochrome P450 Family 1 Subfamily A Member 2 (CYP1A2) small molecule antagonists: luciferase reporter qHTS assay (AID 1671199). Note: nearly all actives have a fitted effect of over 50% in size. Note: potency is the fitted concentration of half-maximal effect. The gist of the method:
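Compounds were incubated with CYP1A2 and a luminogenic proluciferin substrate for 10 min at room temperature before the reaction was started with NADPH regeneration solution. After 1 h, detection reagent was added and light output, proportional to CYP activity, was recorded.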

Experiment [15] concerns the target Voltage-gated inwardly rectifying potassium channel KCNH2 (Homo sapiens) (UniProt Q12809). Put plainly: Human Ether-a-go-go-Related Gene (hERG) channel small molecule antagonists: fluorescence cell-based qHTS assay (AID 1671200). The method, boiled down: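 Quantitative HTS in hERG-U2OS cells: thallium entry through the channel reports activity, read as continuous 480/540 nm fluorescence over 2 min after stimulus addition.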
(The hERG channel carries a current that helps repolarise heart muscle cells.)

Experiment [16] has as its target Cytochrome P450 3A4 (Homo sapiens) (UniProt P08684). Description: Cytochrome P450 Family 3 Subfamily A Member 4 (CYP3A4) small molecule antagonists: luciferase reporter qHTS assay (AID 1671201). Note: nearly all actives have a fitted effect of over 50% in size. Note: potency is the fitted concentration of half-maximal effect. The gist of the method: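 Inhibition of CYP3A4 is measured as loss of light: the enzyme converts a proluciferin substrate to luciferin, detected luminescently. Reaction ran 1 h at room temperature with NADPH regeneration after a 10 min compound preincubation.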

Sequence of Cytochrome P450 2C19 (Homo sapiens) (P33261 whole entry, looked up): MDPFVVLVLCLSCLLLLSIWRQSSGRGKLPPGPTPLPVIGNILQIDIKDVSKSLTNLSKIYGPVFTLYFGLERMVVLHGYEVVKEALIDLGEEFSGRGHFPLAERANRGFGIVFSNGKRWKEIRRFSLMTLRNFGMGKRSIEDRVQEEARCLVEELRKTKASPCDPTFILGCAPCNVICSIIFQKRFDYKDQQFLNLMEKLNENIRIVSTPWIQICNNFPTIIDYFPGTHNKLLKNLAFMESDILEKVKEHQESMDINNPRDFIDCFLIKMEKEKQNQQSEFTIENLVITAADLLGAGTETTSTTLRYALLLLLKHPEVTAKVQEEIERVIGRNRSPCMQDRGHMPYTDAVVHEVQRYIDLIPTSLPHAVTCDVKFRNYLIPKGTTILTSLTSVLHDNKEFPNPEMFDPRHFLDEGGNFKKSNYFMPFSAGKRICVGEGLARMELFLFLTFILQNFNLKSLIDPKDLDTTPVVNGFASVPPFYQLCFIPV
Sequence of Cytochrome P450 2C9 (Homo sapiens) (P11712 whole entry, looked up): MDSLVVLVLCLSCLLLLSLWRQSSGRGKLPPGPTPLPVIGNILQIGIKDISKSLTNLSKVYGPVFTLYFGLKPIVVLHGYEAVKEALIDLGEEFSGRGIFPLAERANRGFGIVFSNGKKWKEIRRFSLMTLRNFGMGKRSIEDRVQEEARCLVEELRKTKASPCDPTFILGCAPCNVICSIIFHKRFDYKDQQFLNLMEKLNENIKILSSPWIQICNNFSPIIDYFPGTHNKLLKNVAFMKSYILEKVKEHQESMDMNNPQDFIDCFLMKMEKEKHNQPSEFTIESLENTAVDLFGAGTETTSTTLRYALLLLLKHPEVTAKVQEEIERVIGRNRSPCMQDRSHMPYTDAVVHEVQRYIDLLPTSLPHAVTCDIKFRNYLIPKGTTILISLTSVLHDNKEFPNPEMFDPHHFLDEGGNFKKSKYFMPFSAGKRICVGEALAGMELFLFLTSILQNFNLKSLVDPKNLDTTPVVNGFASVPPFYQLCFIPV
Sequence of Voltage-gated inwardly rectifying potassium channel KCNH2 (Homo sapiens) (Q12809 whole entry, looked up): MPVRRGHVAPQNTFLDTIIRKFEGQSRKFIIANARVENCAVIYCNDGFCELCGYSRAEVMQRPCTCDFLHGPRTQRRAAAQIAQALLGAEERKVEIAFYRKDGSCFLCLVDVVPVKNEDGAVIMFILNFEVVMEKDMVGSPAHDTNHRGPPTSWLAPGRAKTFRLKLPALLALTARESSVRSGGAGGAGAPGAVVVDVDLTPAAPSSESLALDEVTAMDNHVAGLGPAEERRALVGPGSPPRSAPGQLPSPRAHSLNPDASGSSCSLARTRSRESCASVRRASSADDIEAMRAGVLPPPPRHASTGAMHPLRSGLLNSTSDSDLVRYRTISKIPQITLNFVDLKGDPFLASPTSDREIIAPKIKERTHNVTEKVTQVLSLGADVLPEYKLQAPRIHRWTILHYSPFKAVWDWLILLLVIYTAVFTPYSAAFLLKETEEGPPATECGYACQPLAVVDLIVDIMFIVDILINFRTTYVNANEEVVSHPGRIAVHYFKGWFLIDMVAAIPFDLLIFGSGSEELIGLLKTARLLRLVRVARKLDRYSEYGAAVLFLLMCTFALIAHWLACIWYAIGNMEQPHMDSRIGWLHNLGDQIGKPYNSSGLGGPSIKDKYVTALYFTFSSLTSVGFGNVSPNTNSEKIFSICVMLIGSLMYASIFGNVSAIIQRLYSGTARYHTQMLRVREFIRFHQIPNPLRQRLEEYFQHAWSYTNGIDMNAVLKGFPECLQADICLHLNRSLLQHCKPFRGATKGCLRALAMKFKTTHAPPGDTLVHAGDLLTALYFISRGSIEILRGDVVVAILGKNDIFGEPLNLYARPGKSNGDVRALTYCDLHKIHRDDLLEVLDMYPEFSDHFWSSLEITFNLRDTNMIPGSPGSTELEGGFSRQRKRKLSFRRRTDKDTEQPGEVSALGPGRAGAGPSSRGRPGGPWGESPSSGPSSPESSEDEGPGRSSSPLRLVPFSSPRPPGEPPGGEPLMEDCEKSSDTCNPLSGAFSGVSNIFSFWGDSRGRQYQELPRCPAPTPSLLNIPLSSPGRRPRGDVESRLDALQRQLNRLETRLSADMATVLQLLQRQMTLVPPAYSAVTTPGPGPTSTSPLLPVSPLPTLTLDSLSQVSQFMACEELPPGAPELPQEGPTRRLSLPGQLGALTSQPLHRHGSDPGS
Sequence of Cytochrome P450 1A2 (Homo sapiens) (P05177 whole entry, looked up): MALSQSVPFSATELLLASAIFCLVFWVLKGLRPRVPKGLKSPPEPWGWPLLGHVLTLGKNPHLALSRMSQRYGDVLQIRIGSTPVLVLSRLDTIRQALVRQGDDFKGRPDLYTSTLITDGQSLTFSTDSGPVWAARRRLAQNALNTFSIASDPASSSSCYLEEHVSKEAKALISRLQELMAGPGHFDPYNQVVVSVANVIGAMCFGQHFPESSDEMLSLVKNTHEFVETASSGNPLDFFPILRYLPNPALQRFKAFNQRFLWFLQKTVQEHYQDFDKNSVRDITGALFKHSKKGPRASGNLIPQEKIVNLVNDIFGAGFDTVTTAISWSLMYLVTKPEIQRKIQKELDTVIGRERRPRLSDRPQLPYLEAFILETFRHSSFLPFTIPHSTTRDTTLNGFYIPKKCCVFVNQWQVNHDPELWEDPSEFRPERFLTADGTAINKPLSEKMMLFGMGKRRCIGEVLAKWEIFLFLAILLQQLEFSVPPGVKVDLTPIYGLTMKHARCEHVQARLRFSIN
Sequence of Cytochrome P450 3A4 (Homo sapiens) (P08684 whole entry, looked up): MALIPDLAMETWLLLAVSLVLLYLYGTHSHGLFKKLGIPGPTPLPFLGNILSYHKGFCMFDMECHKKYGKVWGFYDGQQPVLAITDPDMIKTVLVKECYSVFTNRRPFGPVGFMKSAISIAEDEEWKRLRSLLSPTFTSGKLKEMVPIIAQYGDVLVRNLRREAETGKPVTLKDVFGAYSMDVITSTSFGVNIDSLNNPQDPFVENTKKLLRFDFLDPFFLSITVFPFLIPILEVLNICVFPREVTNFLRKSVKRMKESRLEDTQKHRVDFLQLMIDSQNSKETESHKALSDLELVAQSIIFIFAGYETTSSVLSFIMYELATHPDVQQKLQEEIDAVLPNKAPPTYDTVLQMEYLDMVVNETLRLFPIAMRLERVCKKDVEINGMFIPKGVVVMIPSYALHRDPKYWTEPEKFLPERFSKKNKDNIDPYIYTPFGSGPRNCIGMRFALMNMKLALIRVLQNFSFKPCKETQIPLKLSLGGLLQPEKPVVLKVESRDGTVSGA
Sequence of Cytochrome P450 2D6 (Homo sapiens) (P10635 whole entry, looked up): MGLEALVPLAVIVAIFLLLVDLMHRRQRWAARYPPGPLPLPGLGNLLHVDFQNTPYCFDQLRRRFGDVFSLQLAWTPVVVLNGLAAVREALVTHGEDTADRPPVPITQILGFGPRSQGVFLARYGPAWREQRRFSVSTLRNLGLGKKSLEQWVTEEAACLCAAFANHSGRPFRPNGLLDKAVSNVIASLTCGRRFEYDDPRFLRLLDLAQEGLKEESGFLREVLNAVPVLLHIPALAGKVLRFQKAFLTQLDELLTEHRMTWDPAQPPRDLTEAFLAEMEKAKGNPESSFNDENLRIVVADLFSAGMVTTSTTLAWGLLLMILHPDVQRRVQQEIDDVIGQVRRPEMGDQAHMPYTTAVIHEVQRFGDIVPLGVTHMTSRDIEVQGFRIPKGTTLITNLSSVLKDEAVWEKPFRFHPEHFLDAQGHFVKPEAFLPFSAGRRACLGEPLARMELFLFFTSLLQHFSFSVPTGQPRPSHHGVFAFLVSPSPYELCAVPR
Sequence of Acetylcholinesterase (Homo sapiens) (P22303 whole entry, looked up): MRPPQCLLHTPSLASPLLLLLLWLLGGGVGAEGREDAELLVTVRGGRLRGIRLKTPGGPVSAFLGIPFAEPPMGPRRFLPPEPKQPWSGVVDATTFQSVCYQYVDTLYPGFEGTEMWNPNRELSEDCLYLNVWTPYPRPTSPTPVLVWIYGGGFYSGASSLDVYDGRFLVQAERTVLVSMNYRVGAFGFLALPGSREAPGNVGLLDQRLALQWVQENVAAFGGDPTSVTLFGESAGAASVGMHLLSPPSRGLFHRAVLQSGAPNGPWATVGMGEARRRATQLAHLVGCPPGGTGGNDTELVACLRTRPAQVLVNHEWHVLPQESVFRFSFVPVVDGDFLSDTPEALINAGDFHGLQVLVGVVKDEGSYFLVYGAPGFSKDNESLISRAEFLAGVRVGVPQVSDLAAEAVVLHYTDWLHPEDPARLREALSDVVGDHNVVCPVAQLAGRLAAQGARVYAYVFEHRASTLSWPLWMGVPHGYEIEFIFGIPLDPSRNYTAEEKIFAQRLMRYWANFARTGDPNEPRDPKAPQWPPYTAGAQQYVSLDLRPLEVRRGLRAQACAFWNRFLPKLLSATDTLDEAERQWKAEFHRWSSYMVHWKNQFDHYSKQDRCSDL
Sequence of Nuclear receptor subfamily 1 group I member 2 (Homo sapiens) (O75469 whole entry, looked up): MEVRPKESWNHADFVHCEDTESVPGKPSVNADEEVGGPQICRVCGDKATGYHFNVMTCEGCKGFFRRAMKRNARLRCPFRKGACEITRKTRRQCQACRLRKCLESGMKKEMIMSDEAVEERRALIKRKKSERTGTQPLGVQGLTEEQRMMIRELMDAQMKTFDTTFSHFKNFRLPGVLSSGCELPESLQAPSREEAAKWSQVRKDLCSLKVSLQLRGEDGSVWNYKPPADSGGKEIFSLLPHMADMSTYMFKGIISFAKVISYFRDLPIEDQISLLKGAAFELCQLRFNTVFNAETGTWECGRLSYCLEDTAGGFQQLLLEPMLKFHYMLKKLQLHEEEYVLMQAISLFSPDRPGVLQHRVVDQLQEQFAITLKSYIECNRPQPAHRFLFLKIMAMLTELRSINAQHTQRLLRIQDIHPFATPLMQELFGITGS

As for `CC1CC(=O)O1` (stereo not drawn), the Potency result in experiment [1], in experiment [2], in [3], in experiment [4], in [5] and in [6] was “inactive” each time. For the same compound, the Potency result in experiment [7], in experiment [8], in experiment [9], in experiment [10], in experiment [11] and in experiment [12] was “inactive” each time. Moreover, the Potency result in experiment [13], in experiment [14], in experiment [15] and in experiment [16] was “inactive” throughout.

Turning to `Nc1ncn[nH]1`, the Potency entry in experiment [1], in experiment [2], in experiment [3], in experiment [4], in [5] and in experiment [6] was “inactive” each time. Besides, the Potency result in experiment [7], in [8], in experiment [9], in experiment [10], in experiment [11] and in experiment [12] was “inactive” in each case. The Potency result in experiment [13], in experiment [14], in experiment [15] and in experiment [16] was “inactive” throughout.

Turning to `COC(=O)Nc1nc2ccccc2[nH]1`, the Potency entry in [1], in [4], in experiment [5], in experiment [7], in experiment [8] and in experiment [9] was “inactive” throughout. The Potency entry in experiment [10], in experiment [11], in experiment [12] and in experiment [15] was “inactive” each time. For the same compound, the Potency in experiment [2] is 6.11 µM (active) and inactive; in experiment [6], 54.5 µM (active); in experiment [13], “inactive and 71 µM (active)”; in experiment [14], 11.2 µM (active) and 20 µM (active).

Take `CC(C)(c1ccccc1)c1ccc(O)cc1`: the Potency entry in [1], in experiment [4], in experiment [5], in [7], in experiment [8] and in experiment [9] was “inactive” each time. Besides, the Potency entry in experiment [10], in [11], in [12], in experiment [14], in experiment [15] and in experiment [16] was “inactive” each time. In addition, the Potency was 60.6 µM (active) in experiment [2]; 27.1 µM (active) and 19.3 µM (active) in [6]; 11.2 µM (active) and 12.6 µM (active) in experiment [13].

For `CN(C)c1ccccc1`, the Potency entry in [1], in experiment [2], in experiment [3], in [4], in [5] and in experiment [6] was “inactive” in each case. Also, the Potency result in experiment [7], in [8], in experiment [9], in [10], in [11] and in experiment [13] was “inactive” in each case. The Potency result in [15] is “inactive”. For the same compound, the Potency in experiment [12] is 29 µM (active) and 41.6 µM (active); in [16], 32.5 µM (active) and inactive.

As for `CCCCSP(=O)(SCCCC)SCCCC`, the Potency entry in experiment [1], in experiment [2], in [3], in experiment [4], in [5] and in experiment [8] was “inactive” each time. In addition, in [15], the Potency result is “inactive”. Moreover, the Potency in experiment [6] is 23.8 µM (active); in experiment [10], 5.51 µM (active) and 5.03 µM (active); in experiment [12] it was 7.78 µM (active) and 2.52 µM (active); in experiment [13], 8.73 µM (active) and 3.17 µM (active); in experiment [14] it was 21.9 µM (active) and 12.6 µM (active).
